The values that follow come from PubChem BioAssay AID2451 (National Center for Advancing Translational Sciences (NCATS), 2010).

About 2,100 (0.72%) of roughly 290,000 compounds were called active. Roughly 4% stayed inconclusive and do not appear here. The list comes from a sample in which actives are over-represented; it also holds similar structures and randomly drawn compounds. Unmarked numbers belong to inactive results. Calls follow the shape of the dose curve; as a rule, active = well fitted inhibition curve with a large enough effect; inconclusive = small, poorly fitted or top-dose-only effect, or effect the other way; inactive = flat fitted curve, though single readings scatter.
% is scaled to controls: 0 for no effect and ±100 for the full control effect; potency is read from the fitted curve at half-maximal effect.

The target in this test is Fructose-bisphosphate aldolase (Giardia intestinalis (strain ATCC 50803 / WB clone C6)) (UniProt A8B2U2). The test is described as follows: qHTS Assay for Inhibitors of Fructose-1,6-bisphosphate Aldolase from Giardia Lamblia. Also: nearly all actives have a fitted effect of over 55% in size. The settings on record: purified Giardia FBPA; series mostly up to 59.6 µM; activity, negative = inhibition: at the top concentration. From the text: Assay Provider: Osnat Herzberg, University of Maryland
Chain of Fructose-bisphosphate aldolase (Giardia intestinalis (strain ATCC 50803 / WB clone C6)) (A8B2U2 whole entry, looked up): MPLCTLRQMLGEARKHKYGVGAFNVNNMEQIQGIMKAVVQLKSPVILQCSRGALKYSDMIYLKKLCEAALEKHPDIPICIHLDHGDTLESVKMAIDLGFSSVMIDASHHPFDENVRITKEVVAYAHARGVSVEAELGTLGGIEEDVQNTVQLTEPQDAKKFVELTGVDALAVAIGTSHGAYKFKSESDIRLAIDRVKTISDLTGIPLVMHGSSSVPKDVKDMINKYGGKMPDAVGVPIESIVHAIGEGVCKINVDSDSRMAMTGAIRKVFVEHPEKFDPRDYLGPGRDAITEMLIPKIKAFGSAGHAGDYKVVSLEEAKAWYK
The objective of this project is to obtain compounds that inhibit Giardia lamblia growth. G. lamblia is a human pathogen which afflicts impoverished nations; it is the most common cause of outbreaks of diarrhea in the United States. During the course of our study of potential drug targets in Giardia, we have identified the Class II (Zn2+ functions in electrophilic catalysis) fructose-1,6-bisphosphate aldolase (FBPA) as an excellent candidate for drug targeting. FBPA is a key glycolytic pathway enzyme, essential for G. lamblia survival. The human FBPA belongs to the Class I aldolases, which have a different substrate binding site structure and a radically different catalytic mechanism (employing a lysine-Schiff base intermediate). Therefore, affinity-based or mechanism-based inhibitors of the Giardia FBPA are expected not to interfere with the catalytic function of the human FBPA.
A glyceraldehyde-3-phosphate dehydrogenase/triose phosphate isomerase/NAD/arsenate coupled assay was adapted to the 1536-well HTP format for use in the primary screen. This was done by coupling it to a diaphorase/resazurin/resorufin reaction that can be monitored by fluorescence (excitation, 544 nm; emission, 590 nm). Compounds identified in this screen will be further evaluated by coupling the glycerol-3-phosphate/triose phosphate isomerase/NADH assay to a phenazine methosulfate/tetranitroblue tetrazolium color reaction. False positives due to the dehydrogenases and diaphorase inhibition will be eliminated, and selectivity assay will triage inhibitors of mammalian triose phosphate isomerase and the Class I FBPA. G. lamblia FBPA inhibitors identified by the in vitro analyses will be examined for growth inhibition of Giardia trophozoites, and for cytotoxicity in human cells.
Step,Parameter,Value,Description
1,Enzyme reagent,2 uL,40 nM FBPA
2,Compound,23 nL,3.68 nM-57.5 uM final concentration
3,Time,10 min,RT Incubation
4,Substrate/detection Reagent,2 uL,Substrate + enzyme coupling system + AmpLite Red kit
5,Time,20 min,RT Incubation
6,Detector,525 nm/598 nm (Fluorescence),ViewLux Fluorescence Read (Read 1)
1,Medium-binding black solid-bottom Kalypsys plates. FRD or Kalypsys dispenser, 2 uL of FBPA enzyme. Bottle kept at 4C.
2,Compound Library (10 mM ,1:5 dilution). Pin-transferred for a [final] range of 3.68 nM-57.5 uM.
4,FRD or Kalypsys dispenser, 2 uL of reaction mixture. Bottle kept at 4C and covered in foil to protect from light.
6,ViewLux Protocol 1194; Excitation filter wheel A (525/20 Pol; BODIPY TMR FP), Emission filter wheel B (598/25 S; BODIPY TMR FP S).
Keywords: Fructose-bisphosphate aldolase, FBPA , Giardia lamblia , Giardia, HTS, Inhibitors
For the molecule `CCc1ccc(S(=O)(=O)N/N=C\c2ccc([N+](=O)[O-])o2)cc1`, the “activity, negative = inhibition” value is -19.2%.

For `O=C(O)CCCn1cc(NC(=O)COc2cccc(Cl)c2)cn1`, the “activity, negative = inhibition” value was -8.97%.

Regarding `CCc1nc(NCCO)c(C#N)c2c1CCCC2`, the “activity, negative = inhibition” value was 4.66%.

`Cc1cccc(NC(=S)N2CCC(c3nc4ccccc4s3)CC2)c1`: the “activity, negative = inhibition” value is -0.249%.

As for `COC(=O)c1c(NC(=O)COc2ccc(Cl)cc2Cl)sc2c1CC(C)(C)NC2(C)C`, the “activity, negative = inhibition” value is -0.396%.

For the molecule `O=c1nc(N/N=C/c2ccco2)cn[nH]1`, the Potency is 17.7 µM (active).

In the case of `CCOc1cc(-c2cc(-c3ccc(NC(C)=O)cc3)nc(N)c2C#N)ccc1O`, the “activity, negative = inhibition” value is -3.5%.

Turning to `CCN(CC)c1ccc(/C=N/Nc2nc(C)cc(=O)[nH]2)cc1`, the “activity, negative = inhibition” value is -1.27%.

For `CC(C)(c1ccccc1)c1ccc(OCCN2CCCC2)cc1`, the Potency was 22.4 µM (active).

As for `Cc1cc(N=Nc2ccc3ccccc3c2)ccc1O`, the “activity, negative = inhibition” value was -0.276%.

Turning to `CC(C)(C)c1ccc(CN2C(=O)c3ccccc3S2(=O)=O)cc1`, the “activity, negative = inhibition” value is -19.5%.

As for `CC1CCCCN1S(=O)(=O)c1ccc(C(=O)Nc2nnc(-c3cccs3)o2)cc1` (stereo not given), the “activity, negative = inhibition” value is 24.1%.

In the case of `Cc1cnc(NC(=O)c2ccc(Cl)nc2)s1`, the “activity, negative = inhibition” value was -13.5%.

For the molecule `Cc1cc(C)n2nc(C(=O)NC(C)(C)C)nc2n1`, the “activity, negative = inhibition” value was 4.08%.

Turning to `CN(C)c1ccc(NC(=O)CSc2n[nH]c(-c3ccco3)n2)cc1`, the “activity, negative = inhibition” value is -5.76%.

With `COc1ccc(C2=NN(C(=O)c3ccccc3C(=O)O)C(c3ccccc3O)C2)cc1` (stereo not given), the “activity, negative = inhibition” value was 12.5%.

As to `COc1ccc(-c2csc(Nc3ccccn3)n2)cc1`, the “activity, negative = inhibition” value is -13.5%.

As for `O=C1c2ccccc2C(=O)N1CCOc1ccc(F)cc1`, the “activity, negative = inhibition” value is 1.01%.

Turning to `Cc1ccccc1-n1nc(C)c2cc(C(=O)NC3CC3)sc21`, the “activity, negative = inhibition” value was 0.949%.

On to `CCS(=O)(=O)C1=NSC2=NC(=O)/C(=C\c3ccc(OS(=O)(=O)c4ccccc4)cc3)C(=N)N21`, for which the “activity, negative = inhibition” value is -0.451%.

Regarding `COc1cc2ccccc2cc1C(=O)Nc1nc(C)c(C(C)=O)s1`, the “activity, negative = inhibition” value was 0.847%.

As for `COc1ccc(C(=O)NC(C)CCc2ccccc2)c(OC)c1` (stereo not given), the “activity, negative = inhibition” value was -2.8%.

With `COc1ccc2c3c(c(=O)oc2c1)C1O[C@](CCCCN2C(=O)c4ccccc4C2=O)(Cc2c1ccc1ccccc21)O3`, the activity, negative = inhibition was -2.65% [at 12.9 µM].

Turning to `CCOc1ccccc1NC(=S)NC(=O)CCc1ccccc1`, the “activity, negative = inhibition” value is -4.01%.

For `O=[N+]([O-])c1ccc(Sc2n[nH]c(-c3ccco3)n2)nc1`, the “activity, negative = inhibition” value is -26.1%.

`C#CCN1C(=O)C(O)(CC(=O)c2cc(OC)ccc2OC)c2ccccc21` (stereo not given): the “activity, negative = inhibition” value is 0.87%.

In the case of `CN(C)CCN(C(=O)C1=COCCO1)c1nc2ccc(Cl)cc2s1`, the “activity, negative = inhibition” value was -10.9%.

On to `Cc1cccc(C)c1OCCN1CCOCC1`, for which the Potency is 15.8 µM (active).

Turning to `Cc1cc(C)nc(N/N=C/c2ccc([N+](=O)[O-])o2)n1`, the Potency was 28.2 µM (active).

`COCCCNC(=S)N1CCN(c2nc(-c3cccc(OC)c3)cs2)CC1`: the “activity, negative = inhibition” value is -13.5%.

For the molecule `CC1CCCN(S(=O)(=O)c2ccc(C(=O)Nc3nnc(-c4ccncc4)o3)cc2)C1` (stereo not given), the Potency is 7.06 µM (active).

Consider `CCOc1ccccc1NC(=O)C1CCCN(S(=O)(=O)c2ccccc2)C1` (stereo not given), for which the “activity, negative = inhibition” value was -3.85%.

Turning to `CCN1C(=S)N[C@@H](c2cccc(C(F)(F)F)c2)C(C(=O)OC)=C1C`, the “activity, negative = inhibition” value is -1.9%.

Regarding `COc1ccc(-c2cn[nH]c2-c2ccc(OC)cc2)cc1`, the “activity, negative = inhibition” value was -0.709%.

`O=C(CN1C(=O)COc2ccccc21)Nc1ccc(F)cc1`: the Potency was 5.61 µM (active).

`O=C(O)Cn1c(Cc2ccccc2)nc2ccccc21`: the Potency is 28.2 µM (active).

For `CCNC(=S)N(CCN(CC)CC)Cc1cc2cc3c(cc2[nH]c1=O)OCCO3`, the “activity, negative = inhibition” value was 0.97%.

With `COCCCNC(=S)NC(=O)c1ccccc1`, the “activity, negative = inhibition” value was 0.0132%.

Turning to `CCc1cccc(NC(=S)N(CCN(C)C)C2CCN(C(C)C)CC2)c1`, the “activity, negative = inhibition” value is -10.9%.

As to `O=C1CCCN1CCCNC(=S)Nc1ccc(F)c(Cl)c1`, the Potency was 14.1 µM (active).

On to `Cc1cccc(-c2nnc(SCC(=O)O)n2Cc2ccccc2)c1`, for which the Potency is 15.8 µM (active).

As to `O=c1[nH]c(=O)c2nc3ccccc3nc2[nH]1`, the “activity, negative = inhibition” value was 3.35%.

As to `O=C(CN1CCN(Cc2ccccc2)CC1)Nc1ccc(F)c(F)c1`, the Potency is 20 µM (active).

As for `O=c1o[nH]c(-c2ccccc2)c1N=Nc1c(F)cccc1Cl`, the “activity, negative = inhibition” value was -7.28%.

For `N#Cc1ccc(C2N=C(c3ccccc3)NO2)cc1` (stereo not given), the “activity, negative = inhibition” value was -0.519%.

`CCCOc1ccc(-c2c(C(=O)N/N=C/c3ccco3)nnn2-c2nonc2N)cc1`: the “activity, negative = inhibition” value is 7.42%.

For the molecule `CCOC(OCC)c1ccc(/C=C\c2nccc(N)n2)cc1`, the “activity, negative = inhibition” value was -5.31%.

As for `CCCCC(C(=O)NC(C)(C)C)N(Cc1ccccc1)C(=O)c1snc(C(N)=O)c1N` (stereo not given), the “activity, negative = inhibition” value is 3.79%.

`O=CN1CCN(C(=O)c2ccc(Br)o2)CC1`: the “activity, negative = inhibition” value is 3.01%.

For the molecule `CSCc1nnc(NC(=O)c2ccc(S(=O)(=O)N3CCCCC3C)cc2)o1` (stereo not given), the “activity, negative = inhibition” value is -19.3%.

For the molecule `COc1ccc(-n2ncc3c(SCC(=O)NNC(C)=O)ncnc32)cc1`, the “activity, negative = inhibition” value was 13.2%.

In the case of `C=CCNC(=S)/N=c1/ccccn1Cc1ccccc1`, the Potency is 14.1 µM (active).

Turning to `CCOc1cc(C2/C(=C(/O)c3ccc(S(=O)(=O)N4CCCCC4)cc3)C(=O)C(=O)N2CCOC)ccc1O` (stereo not given), the “activity, negative = inhibition” value was 20.3%.

With `O=c1[nH]c(=S)[nH]c2[nH]c(=S)[nH]c12`, the Potency was 12.6 µM (active).

Turning to `COc1ccccc1N1CCN(Cc2ccc(OC)c3ccccc23)CC1`, the “activity, negative = inhibition” value was -12.6%.
